Measured values as given in PubChem BioAssay (NCI).
This is part of a sample that, as a whole, favours compounds with a hit. Of some 83,000 tested, about 20% had one in any assay.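 Treatment: one concentration, 48 hours, 96-well format. Scoring: percent growth, with anything below 10 considered active.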 Active and inactive are the calls of the source.

Tested on: HCC-2998 colon
Assay: NCI-60 one-dose screen, 48 h (100 = growth as untreated, 0 = no growth, -100 = all killed)
Details: 10 µM unless noted

Q: With `COc1ccc(-c2c(N)n[nH]c2-c2cc3c(c(OC)c2OC)OCO3)cc1` as the molecule, how does the growth read?
A: 106% (inactive)

Q: Which growth does the source give for `Clc1ccc(-c2nc3ccccc3s2)cc1Cl` here?
A: 93.9% (inactive)

Q: `COc1ccc(-n2c(=O)sc3c(Cl)nc(C)nc32)c(OC)c1` was tested. Which growth did it give?
A: 87.3% (inactive)

Q: With `O=C(O)c1nc(-c2ccccc2)oc1N1CCOCC1` as the molecule, how does the growth read?
A: 105% (inactive)

Q: With `Cn1c(=O)c2[nH]c(C3CC=CCC3)nc2n(C)c1=O` (configuration not stated) as the molecule, how does the growth read?
A: 104% (inactive)

Q: Which growth does the source give for `Cc1ccc(S(=O)(=O)c2nc(-c3ccccc3)oc2S(C)(=O)=O)cc1` here?
A: 97.4% (inactive)

Q: Which growth does the source give for `COc1ccc(C2=Nn3c(nnc3-n3nc(C)cc3C)SC2)cc1` here?
A: 4.24% (active)

Q: For `O=C(O)/C=C/C(=O)c1ccc(Cl)cc1`, which growth is on record?
A: 109% (inactive)

Q: `Cc1cc(N)n(S(=O)(=O)c2oc(-c3ccccc3)nc2C#N)n1` was tested. Which growth did it give?
A: 114% (inactive)

Q: With `Cc1ccc(NS(=O)(=O)c2cc(C)ccc2C)cc1` as the molecule, how does the growth read?
A: 50.9% (inactive)

Q: How did the growth turn out when `COc1cc(-c2nn(-c3cccc(NC(=O)c4ccccc4)c3)cc2-c2ccncc2)ccc1Cl` was run?
A: 20.1% (inactive)

Q: `CCCCCCCC/C=C/CCCCCCCC1=NC(C)(C)CN1C(C)(C)CO` was tested. Which growth did it give?
A: -93.4% (active)

Q: For `COc1ccc(-n2c(=S)sc3c(Cl)nc(C)nc32)c(OC)c1`, which growth is on record?
A: 35.4% (inactive)

Q: `CCOC(=O)c1cn2c3c(cc(C)cc3c1=O)C(=O)/C(=C/c1ccccc1)C2` was tested. Which growth did it give?
A: 98.9% (inactive)

Q: Which growth does the source give for `CN(C)CC(C(=O)c1ccccc1)c1ccccc1` (configuration not stated) here?
A: 74.9% (inactive)

Q: For `NC(=O)CCCN1C/C(=C\c2ccccc2)C(=O)c2ccccc21`, which growth is on record?
A: 93.8% (inactive)

Q: How did the growth turn out when `COc1ccc(Nc2nn3c(C)cc(C)nc3c2C(=O)Nc2ccc(C)cc2)c(OC)c1` was run?
A: 94.2% (inactive)
